Results as given in PubChem BioAssay (NCATS).
Results filed as inconclusive are left out. The source made the active and inactive calls. Calls follow the shape of the dose curve; as a rule, active = well fitted inhibition curve with a large enough effect; inconclusive = small, poorly fitted or top-dose-only effect; inactive = flat fitted curve, though single readings scatter.

Assay: Drug repurposing screens with cells derived from glioblastoma tumor samples (AID 1345199); also: nearly all actives have a fitted effect of over 40% in size
Details: GBM patient neurospheres viability, ATP luminescence, 48 h; at 45.9 µM (top of the series); tumour line D
In short: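 Primary testing used CD133+ neurospheres from four GBM patients, seven concentrations, 48 h exposure and ATP-based viability; confirmation added three slower-growing patient lines.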
% is scaled to controls: 0 for no effect and ±100 for the full control effect.

SMILES	activity, negative = cell killing
NC(=O)[C@@H]1C[C@]2(NC(=O)NC2=O)c2cc(F)ccc2O1	3.75% (inactive)
C[C@H](O)CN(C)C	-16.1% (inactive)
CNC(=O)[C@H](Cc1c[nH]c2ccccc12)NC(=O)[C@@H](CC(=O)NO)CC(C)C	-19.3% (inactive)
COc1cc(S(C)=O)ccc1-c1nc2ncccc2[nH]1 (stereo not drawn)	-12% (inactive)
COc1ccc(-c2noc(CC(=O)O)c2-c2ccc(OC)cc2)cc1	-6.66% (inactive)
C[C@H](NCCc1ccc(O)cc1)[C@H](O)c1ccc(O)cc1	-20.4% (inactive)
CC(C)(C)NCC(O)c1ccc(O)c(CO)n1 (stereo not drawn)	7.95% (inactive)
O=C(O)C1=C(CSc2nnnn2CS(=O)(=O)O)CS[C@@H]2[C@H](NC(=O)[C@H](O)c3ccccc3)C(=O)N12	-23.3% (inactive)
CC1CC(O)CC(C)(C)C1 (stereo not drawn)	-9.42% (inactive)
CC1CCCCN1CCCOC(=O)c1ccccc1 (stereo not drawn)	-13.7% (inactive)
Cc1cc(C)c(NC(=O)C[C@H](CC(=O)O)c2cccc3ccccc23)c(C(=O)N2CCC3(CCCC3)CC2)c1	2.34% (inactive)
CC(C)CCC[C@@H](C)[C@H]1CC[C@H]2[C@@H]3CC[C@@H]4C[C@H](O)CC[C@]4(C)[C@H]3CC[C@]12C	-20.8% (inactive)
C=CCCCCCCCCC(=O)OC	-1.83% (inactive)
CCCCCCCCCCCC(=O)OC[C@@H](O)C1OC[C@H](O)[C@H]1O (stereo partly drawn)	-10.2% (inactive)
CC(C)C[C@@H](NC(=O)[C@@H](O)[C@H](N)Cc1ccccc1)C(=O)O	-2.21% (inactive)
COc1ccc(/C=N/NC(=O)c2ccncc2)c(C(=O)O)c1OC	8.03% (inactive)
NC(=O)Oc1ccc(Cc2ccccc2)cc1	-13.8% (inactive)
S=C1SCN(Cc2ccccc2)CN1Cc1ccccc1	-15% (inactive)

SMILES	activity, negative = cell killing
CCN(CC)C(=O)[C@]1(c2ccccc2)C[C@@H]1CN	-13.9% (inactive)
C=CCN1CCCC1CNC(=O)c1cc(S(N)(=O)=O)cc(OC)c1OC (stereo not drawn)	-19.4% (inactive)
NC(Cc1ccccc1)C(=O)O (stereo not drawn)	10.2% (inactive)
O=C(O)COc1ccccc1/C=N/NC(=O)c1ccncc1	5.85% (inactive)
COc1ccc(/C=C/C(=O)O)cc1	-5.33% (inactive)
CC(CCc1ccc(O)cc1)NCC(O)c1ccc(O)cc1 (stereo not drawn)	4.34% (inactive)
OC[C@H]1OC([S-])[C@H](O)[C@@H](O)[C@@H]1O.[Au+] (stereo partly drawn)	-19.5% (inactive)
O=S(=O)(O)CCCS(=O)(=O)O	-10.4% (inactive)
CCCCC[C@H](O)/C=C/[C@H]1[C@H](O)CC(=O)[C@@H]1C/C=C\CCCC(=O)O	-17.7% (inactive)
C[C@@H]1C[C@H]2[C@@H]3C[C@H](F)C4=CC(=O)C=C[C@]4(C)[C@@]3(Cl)[C@@H](O)C[C@]2(C)[C@H]1C(=O)COC(=O)C(C)(C)C	-9.89% (inactive)
Cc1cc2nc3c(=O)[nH]c(=O)nc-3n(C[C@H](O)[C@H](O)[C@H](O)COP(=O)(O)OP(=O)(O)OC[C@H]3O[C@@H](n4cnc5c(N)ncnc54)[C@H](O)[C@@H]3O)c2cc1C	-9.51% (inactive)
C[C@@H]1C[C@H]2[C@@H]3CCC4=CC(=O)C=C[C@]4(C)[C@@]3(F)[C@@H](O)C[C@]2(C)[C@@]1(O)C(=O)COC(=O)c1cccc(S(=O)(=O)O)c1	-16.1% (inactive)
CCCCCCCCCCCCCCCC(=O)OC[C@@H](O)[C@H]1OC[C@H](O)[C@H]1O	10.4% (inactive)
CO/N=C(\C(=O)N[C@@H]1C(=O)N2C(C(=O)[O-])=C(C[n+]3cccc4c3CCC4)CS[C@H]12)c1csc(N)n1	-9.09% (inactive)
C[C@@H](O)[C@H]1C(=O)N2C(C(=O)[O-])=C(SC3Cn4cnc[n+]4C3)[C@H](C)[C@H]12 (stereo partly drawn)	-27.3% (inactive)
CC(=O)N[C@@H](C=O)[C@@H](O)[C@H](O)[C@H](O)CO	-3.57% (inactive)
CNC(=O)OCc1cccc(COC(=O)NC)n1	4.88% (inactive)

Same assay, conditions: GBM patient neurospheres viability, ATP luminescence, 48 h; at 46 µM (top of the series); tumour line A

SMILES	activity, negative = cell killing
COc1ccc(/C=N/NC(=O)c2ccncc2)c(C(=O)O)c1OC	-30.2% (inactive)
Cc1cc2nc3c(=O)[nH]c(=O)nc-3n(C[C@H](O)[C@H](O)[C@H](O)COP(=O)(O)OP(=O)(O)OC[C@H]3O[C@@H](n4cnc5c(N)ncnc54)[C@H](O)[C@@H]3O)c2cc1C	-9.49% (inactive)
C[C@@H]1C[C@H]2[C@@H]3CCC4=CC(=O)C=C[C@]4(C)[C@@]3(F)[C@@H](O)C[C@]2(C)[C@@]1(O)C(=O)COC(=O)c1cccc(S(=O)(=O)O)c1	-5.39% (inactive)
CNC(=O)OCc1cccc(COC(=O)NC)n1	-25.4% (inactive)

Same assay, conditions: GBM patient neurospheres viability, ATP luminescence, 48 h; at 46.1 µM (top of the series); tumour line C

SMILES	activity, negative = cell killing
NC(=O)[C@@H]1C[C@]2(NC(=O)NC2=O)c2cc(F)ccc2O1	-17.3% (inactive)
C[C@H](O)CN(C)C	-13.2% (inactive)
CNC(=O)[C@H](Cc1c[nH]c2ccccc12)NC(=O)[C@@H](CC(=O)NO)CC(C)C	-23.8% (inactive)
COc1cc(S(C)=O)ccc1-c1nc2ncccc2[nH]1 (stereo not drawn)	-12.6% (inactive)
COc1ccc(-c2noc(CC(=O)O)c2-c2ccc(OC)cc2)cc1	-18% (inactive)
C[C@H](NCCc1ccc(O)cc1)[C@H](O)c1ccc(O)cc1	-12.8% (inactive)
CC(C)(C)NCC(O)c1ccc(O)c(CO)n1 (stereo not drawn)	-15% (inactive)
O=C(O)C1=C(CSc2nnnn2CS(=O)(=O)O)CS[C@@H]2[C@H](NC(=O)[C@H](O)c3ccccc3)C(=O)N12	-17.1% (inactive)
CC1CC(O)CC(C)(C)C1 (stereo not drawn)	-22% (inactive)
CC1CCCCN1CCCOC(=O)c1ccccc1 (stereo not drawn)	-1.82% (inactive)
Cc1cc(C)c(NC(=O)C[C@H](CC(=O)O)c2cccc3ccccc23)c(C(=O)N2CCC3(CCCC3)CC2)c1	-29.7% (inactive)
CC(C)CCC[C@@H](C)[C@H]1CC[C@H]2[C@@H]3CC[C@@H]4C[C@H](O)CC[C@]4(C)[C@H]3CC[C@]12C	-6.49% (inactive)
C=CCCCCCCCCC(=O)OC	7.19% (inactive)
CCCCCCCCCCCC(=O)OC[C@@H](O)C1OC[C@H](O)[C@H]1O (stereo partly drawn)	-22.6% (inactive)
CC(C)C[C@@H](NC(=O)[C@@H](O)[C@H](N)Cc1ccccc1)C(=O)O	-22.2% (inactive)
NC(=O)Oc1ccc(Cc2ccccc2)cc1	-22.5% (inactive)
S=C1SCN(Cc2ccccc2)CN1Cc1ccccc1	-9.54% (inactive)
CCN(CC)C(=O)[C@]1(c2ccccc2)C[C@@H]1CN	-22.9% (inactive)
NC(Cc1ccccc1)C(=O)O (stereo not drawn)	-12.6% (inactive)
O=C(O)COc1ccccc1/C=N/NC(=O)c1ccncc1	-10.4% (inactive)
COc1ccc(/C=C/C(=O)O)cc1	9.31% (inactive)
CC(CCc1ccc(O)cc1)NCC(O)c1ccc(O)cc1 (stereo not drawn)	2.7% (inactive)
OC[C@H]1OC([S-])[C@H](O)[C@@H](O)[C@@H]1O.[Au+] (stereo partly drawn)	-19.6% (inactive)
O=S(=O)(O)CCCS(=O)(=O)O	-13.4% (inactive)
CCCCC[C@H](O)/C=C/[C@H]1[C@H](O)CC(=O)[C@@H]1C/C=C\CCCC(=O)O	-15.8% (inactive)
C[C@@H]1C[C@H]2[C@@H]3C[C@H](F)C4=CC(=O)C=C[C@]4(C)[C@@]3(Cl)[C@@H](O)C[C@]2(C)[C@H]1C(=O)COC(=O)C(C)(C)C	-26.7% (inactive)
CCCCCCCCCCCCCCCC(=O)OC[C@@H](O)[C@H]1OC[C@H](O)[C@H]1O	-6.66% (inactive)
C[C@@H](O)[C@H]1C(=O)N2C(C(=O)[O-])=C(SC3Cn4cnc[n+]4C3)[C@H](C)[C@H]12 (stereo partly drawn)	-6.91% (inactive)
CC(=O)N[C@@H](C=O)[C@@H](O)[C@H](O)[C@H](O)CO	-2.77% (inactive)
